# ± gives the standard deviation of the averaged measurements.
# Legend:
# DLD1 [1] = experiment: cell viability (CellTiter-Glo) relative to plate median (fraction of plate median); higher = more viable cells; settings: 5 µM; treatment time 24 h; reporter: 7TFP
# Method in brief: (§1)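 Colorectal cancer lines with stably integrated lentiviral TCF/Wnt firefly luciferase reporters received library compounds at a final 5 µM, 24 h after seeding into 384-well plates, for a 24 h exposure. Reported figures are plate-median-normalised firefly luciferase or CellTiterGlo luminescence per well. They average two independent replicates.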
# HCT116 = experiment: as above; settings: 5 µM; treatment time 24 h; reporter: TCF4/Wnt
# Method in brief: as §1
# SW480 [2] = experiment: as above; settings: 5 µM; treatment time 24 h; reporter: 7TFP
# Method in brief: as §1
# DLD1 [3] = experiment: TCF/Wnt firefly luciferase reporter signal relative to plate median (fraction of plate median); higher = higher Wnt reporter signal; settings: 5 µM; treatment time 24 h; reporter: 7TFP
# Method in brief: as §1
# SW480 [4] = experiment: as above; settings: 5 µM; treatment time 24 h; reporter: 7TFP
# Method in brief: as §1
Structure (SMILES),cell viability (DLD1 [1]),cell viability (HCT116),cell viability (SW480 [2]),TCF/Wnt firefly luciferase reporter signal (DLD1 [3]),TCF/Wnt firefly luciferase reporter signal (SW480 [4])
CC(=O)O[C@@H]1C[C@@]2(C)[C@H](c3ccoc3)C[C@H]3O[C@]32[C@]2(C)C(=O)C(O)=C3C(C)(C)C(=O)C=C[C@]3(C)[C@@H]12,0.901 ± 0.044,0.824 ± 0.14,1.09 ± 0.12,0.888 ± 0.03,0.831 ± 0.19
C[C@@H]1CC[C@H]2[C@@H](C)C(=O)O[C@@H]3O[C@@]4(C)CC[C@@H]1[C@]32OO4,1.04,1.09 ± 0.14,1.145 ± 0.0071,1 ± 0.023,0.984 ± 0.066
N=C(NCCC[C@H](N)C(=O)O)N[N+](=O)[O-],0.944 ± 0.14,0.966 ± 0.047,0.9515 ± 0.0064,1.07 ± 0.05,0.947 ± 0.09
COc1ccc(OC)c(C(O)C(C)N)c1 (stereo not given),0.976 ± 0.1,0.974 ± 0.037,0.926 ± 0.029,0.976 ± 0.031,1.13 ± 0.11
O=C(NC(=O)c1c(F)cccc1F)Nc1cc(Cl)c(OC(F)(F)C(F)C(F)(F)F)cc1Cl (stereo not given),0.985 ± 0.05,0.984 ± 0.066,0.987 ± 0.013,0.907 ± 0.028,1.03
O=C(O)c1cccc2nc3ccccc3nc12 [1-Phenazinecarboxylic acid],1.12 ± 0.16,1.05,1.32 ± 0.11,0.986 ± 0.091,1.03 ± 0.12
CN1C(=O)CCS(=O)(=O)C1c1ccc(Cl)cc1 (stereo not given),1.01 ± 0.033,1.02 ± 0.014,0.946 ± 0.15,0.984 ± 0.023,1.04 ± 0.093
CN(C)C(=S)SSC(=S)N(C)C,0.722 ± 0.25,0.363 ± 0.021,0.997 ± 0.033,0.686 ± 0.13,0.508 ± 0.12
CCOC(=O)C1C(C=C(C)C)C1(C)C (stereo not given),0.913 ± 0.11,0.961 ± 0.038,0.932 ± 0.05,0.906 ± 0.064,1.02 ± 0.035
C[C@@H]1O[C@@H](O[C@H]2C[C@@H](O)[C@]3(CO)[C@H]4[C@H](O)C[C@]5(C)[C@@H](C6=CC(=O)OC6)CC[C@]5(O)[C@@H]4CC[C@]3(O)C2)[C@H](O)[C@H](O)[C@H]1O,0.99 ± 0.085,0.401 ± 0.29,1.02 ± 0.14,0.128 ± 0.13,0.146 ± 0.12
[O-][n+]1ccccc1[S-].[O-][n+]1ccccc1[S-].[Zn+2],0.515 ± 0.32,0.19 ± 0.11,0.628 ± 0.13,0.216 ± 0.13,0.165 ± 0.15
CCC(=O)O[C@H]1CC[C@H]2[C@@H]3CCC4=CC(=O)CC[C@]4(C)[C@H]3CC[C@]12C,1.02 ± 0.045,0.894 ± 0.06,1 ± 0.012,0.994 ± 0.17,0.99 ± 0.013
Cc1cc(O)cc2oc(=O)c3c(O)cc(O)cc3c12 [Alternariol],0.914 ± 0.017,0.919 ± 0.013,1.01 ± 0.03,0.861 ± 0.12,0.992 ± 0.097
